HepG2 viability: HepG2 cytotoxicity, counter-screen for TGF-b inhibitors; Potency, µM (top dose mostly 46.1 µM), for the others: top-dose activity change, negative = cytotoxicity, hits mostly cytotoxic; AID 588856; HepG2 CAGA-GFP viability, ATP luminescence, 18 h; 0.76% of 410,000 active
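CellTiter-Glo luminescence gave cytotoxicity after 18 hours at 37 degrees C. The cells were HepG2 CAGA-GFP in 1% FBS DMEM, stimulated with 500 pg/mL TGF-beta after compound addition. %Activity was normalised to no-cell wells (complete cell-killing) and DMSO (no toxicity), and curves were fitted and classified.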
TDP1 cell CPT: DT40-hTDP1 cell growth loss with CPT; chicken DT40 Tdp1-/-;hTDP1 cells + 20 nM CPT, ATP luminescence, 48 h; Potency, µM (doses to about 46.2 µM), for the others: top-dose activity change, negative = growth inhibition, hits mostly inhibitors; 12% of 420,000 active; also: % is scaled to controls: 0 for no effect and ±100 for the full control effect; nearly all actives have a fitted effect of over 55% in size
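Chicken DT40 Tdp1-/- cells complemented with human TDP1, 400 cells/well, exposed to compounds plus 20 nM camptothecin for at least 48 h at 37 C; viability read as ATP content by CellTiter-Glo luminescence.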
ATXN2 expr inh: reduces ATXN2 reporter expression in HEK-293 cells | HEK-293 ATXN2-luciferase reporter, luminescence, 24 h | Potency, µM (doses to about 57 µM), inactives show top-dose activity change, negative = inhibition, usual class: inhibitors | 0.72% of 360,000 active | AID 1745845; also: % is scaled to controls: 0 for no effect and ±100 for the full control effect; nearly all actives have a fitted effect of over 55% in size
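ATXN2-luciferase reporter cells (luciferase flanked by upstream and downstream ATXN2 gene portions) were treated 24 h at 37 °C with compounds at up to 57 uM. SteadyGlo luminescence gave expression; GF-AFC fluorescence gave viability.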
TDP1 cell noCPT: qHTS for Inhibitors of human tyrosyl-DNA phosphodiesterase 1 (TDP1): qHTS in cells in absence of CPT. DT40 Tdp1-/- hTDP1 cells, no CPT, ATP luminescence, 48 h. Potency, µM (top dose mostly 46.2 µM), for the others: at the highest dose activity change, negative = growth inhibition, usual class: inhibitors. 15% of 420,000 active. AID 686978, 2013; also: % is scaled to controls: 0 for no effect and ±100 for the full control effect; nearly all actives have a fitted effect of over 55% in size
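Chicken DT40 Tdp1-/- cells stably complemented with human TDP1 were seeded at 400 cells/well with DMSO in place of 20 nM camptothecin. After compound pinning, cells grew at least 48 hr at 37 °C; viability read by CellTiter-Glo luminescence.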
TGFb SMAD3 inh: inhibitors of TGF-b signaling. HepG2 CAGA-GFP TGF-b/SMAD3 reporter, GFP fluorescence, 18 h; TGF-beta stimulated, 500 pg/mL final. Potency, µM (series often up to 46.1 µM), for inactives: at the top dose activity, negative = inhibition, usual class: inhibitors. 1.2% of 410,000 active. AID 588855; also: % is scaled to controls: 0 for no effect and ±100 for the full control effect; nearly all actives have a fitted effect of over 65% in size
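Inhibition of TGF-beta-driven CAGA-GFP reporter expression in HEPG2 cells is measured by cellular GFP fluorescence after 18 h stimulation with 500 pg/mL recombinant TGF-beta in 1% FBS medium at 37 degrees C.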
ATXN viability: viability counter-screen for ATXN expression inhibitors; S2 cells (HEK-293 line with an ATXN2-luciferase reporter) viability, CellTiter-Fluor protease fluorescence, 24 h; Potency, µM (titrated, usually from 56.7 µM), usual class: cytotoxic; 0.49% of 400,000 active; AID 651635; also: nearly all actives have a fitted effect of over 40% in size
Numbers without * were called inactive; i = inactive; ? = inconclusive; nt = no result given; [ ] = remark or other dose. Compounds with a hit are over-represented: about 17% of the library has one in this group of screens. Calls follow the shape of the dose curve; as a rule, active = well fitted curve in the direction sought with a large enough effect; inconclusive = small, poorly fitted or top-dose-only effect, or another doubt; inactive = no such curve, though single readings can be large; an effect the other way counts as inactive or inconclusive. Potency is read from the fitted curve at half-maximal effect.

SMILES	HepG2 viability	TDP1 cell CPT	ATXN2 expr inh	TDP1 cell noCPT	TGFb SMAD3 inh	ATXN viability
CCc1ccc(S(=O)(=O)c2nnn3c2nc(N2CCCC(C)C2)c2cc(Cl)ccc23)cc1 (stereo not given)	-5%	?	16%	7.3µM*	13%	i
Cc1ccccc1NC(=S)C1=C(O)c2sccc2N(C)S1(=O)=O	1%	?	-19%	?	22%	i
COc1ccc2[nH]c(CN3CCN(CC(C)C)C(CCO)C3)c(C)c2c1 (stereo not given)	-34%	-17%	-6%	23µM*	-8%	i
NS(=O)(=O)c1cccc(NC(=O)COC(=O)Cc2ccc(S(=O)(=O)N3CCCCC3)s2)c1	-3%	-1%	-33%	25%	2%	?
Cc1ccc(-c2nnc(SCC(=O)N3CCCc4ccccc43)o2)cc1	4%	?	5%	?	4%	i
CN(C)S(=O)(=O)N1CCN(c2ccc([N+](=O)[O-])c(N3CCCCC3)c2)CC1	0%	-26%	-6%[11.3 µM]	10µM*	3%	i
CC(=O)N1c2ccc(S(=O)(=O)NCC3CCC(C(=O)N4CC(C)CC(C)C4)CC3)cc2CC1C (stereo not given)	-38%	16µM*	nt	13µM*	?	i
Cc1cc(=O)[nH]c(N2CCCNCC2)n1	3%	-29%	1%	-13%	5%	i
CCOC(=O)c1c(-c2ccccc2)oc2ccc(OCC(O)CN(C)C)cc12 (stereo not given)	18µM*	?	-36%	23µM*	14µM*	?
COc1ccc(C(=O)NCCCN2CCN(CCCNC(=O)c3ccc(OC)c(OC)c3)CC2)cc1OC	-3%	23%	-19%	-20%	7%	i
CN(C)c1ccnc(-c2ccccc2C(F)(F)F)n1	nt	-25%	nt	?	nt	nt
COCOc1cc(O)c(C(=O)/C=C/c2ccccc2)c(OCOC)c1	-80%	15µM*	-37%	18µM*	?	?
Cc1ccc(NC(=O)Cn2c(=O)c(CNc3ccccc3)cc3cc4c(cc32)OCCO4)cc1	-32%	?	19%	?	?	i
O=C(NCc1ccccc1)C1CCCN(C(=O)c2ccc(F)cc2)C1 (stereo not given)	-2%	-1%	5%	-1%	?	i
COc1ccc(-c2csc(N3CCN(c4cc5c(cc4Cl)nc(-c4ccncc4)n5CCOCCO)CC3)n2)cc1	-2%	12µM*	-3%	?	-25%	i
COc1cc(NC2c3ccccc3C(=O)N2Cc2ccccc2Cl)cc(OC)c1OC (stereo not given)	-8%	-18%	-9%	-28%	-7%	i
O=C(Cc1c(F)cccc1Cl)OCC(=O)N1CCN(c2ccccc2)CC1	-12%	18µM*	nt	?	-6%	?
COc1ccc(CCNC(=O)CCCn2c(=O)c3ccccc3n(Cc3c(C)cc(C)cc3C)c2=O)cc1OC	-12%	2%	16%	2%	0%	i
O=C(Nc1cccc2ccccc12)OC1C=CS(=O)(=O)C1 (stereo not given)	2%	?	?	21µM*	1%	i
O=C(CN(Cc1ccccc1)C(=O)CCl)c1cccc(Br)c1	-106%	9.2µM*	22µM*	16µM*	?	25µM*
Cc1ccccc1CNC(=O)c1oc2c(c1C)-c1[nH]ncc1CC2	-30%	?	nt	?	0%	nt
COc1ccc(NC(=O)C(=O)NCCN2CCN(C(=O)c3ccc(C)cc3)CC2)cc1	3%	-4%	-19%	-27%	0%	i
COc1c(CC=C(C)C)cc(C2CC(=O)c3c(O)cc(O)cc3O2)cc1CC=C(C)C (stereo not given)	16µM*	?	?	?	14µM*	nt
CCCn1c(SCC(=O)NC2CCCCC2)nnc1-c1ccccn1	-14%	-10%	nt	-26%	-21%	i
CC(C)C[C@H]1CN(CCCC[C@@H]2CNC(=O)C(=O)N2CC2CCCCC2)C(=O)C(=O)N1CCc1ccc(O)cc1	nt	-7%	7%	-5%	nt	i
SMILES	HepG2 viability	TDP1 cell CPT	ATXN2 expr inh	TDP1 cell noCPT	TGFb SMAD3 inh	ATXN viability
O=C(c1ccco1)N1CCC2(CCCN(Cc3ccncc3)C2)CC1	nt	4%	nt	-23%	nt	nt
Cc1cc2c(cc1C)N[C@]1(C[C@H]3CCCC(=O)N4CC[C@@H](C1)[C@@H]34)C(=NC1CCCCC1)N2	-27%	-29%	nt	-25%	?	nt
CCN(CC)c1ccc(S(=O)(=O)N2CCOCC2)cc1NC(=O)CSc1ccccc1	-2%	16µM*	4%	?	-7%	i
CC(=O)N1c2ccc(S(=O)(=O)NCC3CCC(C(=O)NCCC(C)C)CC3)cc2CC1C (stereo not given)	-23%	15µM*	nt	16µM*	1%	nt
CCc1cccc(NC(=O)C2CCCN2S(=O)(=O)c2ccc3c(c2)CC(C)N3C(C)=O)c1 (stereo not given)	-2%	?	-9%	12µM*	-2%	?
Cc1ccc2nc(Cl)c3cc(C(=O)NCCCN4CCC(C)CC4)sc3c2c1	2%	?	nt	?	-6%	nt
Cc1ccc(NS(=O)(=O)c2ccc3c(c2)C(C(C)C)C(=O)N3)cc1C (stereo not given)	-38%	?	-4%	29µM*	?	?
CCc1ccc(C(=O)c2cn(Cc3ccccc3)c3cc(OC)c(OC)cc3c2=O)cc1	-83%	16µM*	0%	16µM*	?	?
COc1ccc(-c2noc(CCC(=O)N3CCN(c4ccc(C(F)(F)F)cc4)CC3)n2)cc1	-10%	?	7%	?	4%	i
CCCN1CCC(=O)N(C(CSc2ccc(Br)cc2)c2ccccc2)CC1 (stereo not given)	1%	nt	nt	nt	-9%	nt
CCCCNc1nccnc1-c1cccc(C=O)c1	-10%	18µM*	12%	?	19%	i
COCC(C)N1C(=O)Cc2c1nc(N)c1c(N)nc(N3CCN(c4ccccc4F)CC3)c(C#N)c21 (stereo not given)	7%	?	?	26µM*	11%	?
CC1(C)C2([N+](=O)[O-])CN3CC1([N+](=O)[O-])CN(C2)C3c1ccccc1 (stereo not given)	15%	11%	3%	-4%	-6%	i
O=C(Nc1ccccc1F)c1ccc(C(=O)c2ccccc2)cc1	0%	?	35%	-25%	17%	?
Cc1cc(SCC(=O)N/N=C/c2ccc(O)c(O)c2)nc2ccccc12	-21%	?	-10%	?	-24%	?
COc1ccccc1CNc1nc(-c2ccccc2CO)c2sccc2n1	-20%	?	12%	?	-6%	i
CCN(CC)c1ccc(N=Cc2cc(Br)ccc2O)cc1	-63%	16µM*	?	?	?	i
